Screens (PubChem BioAssay)
An excerpt weighted towards active compounds, which were near 4% of everything screened.
HIF-2a block: blocks HIF-2a reporter activity; 786-0 RCC cells HIF-2a reporter, luciferase luminescence, overnight; inhibition, % at 18.8 µM; 0.72% of 360,000 active;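 active means inhibition of the luminescence signal of 40% or more relative to plate controls, in a single-dose primary screen at 18.75 µM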
KKLEB cytotox: reduces viability of KKLEB cystic fibrosis airway cells. KKLEB CF airway cells viability, ATPlite luminescence, overnight; hits give low values; cells stimulated with P. aeruginosa culture filtrate. activity change (cytotoxicity), % at 5 µM. 0.36% of 360,000 active. AID 602141;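 active means corrected activity change at or below -50% at 5 µM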
TROY NFkB inh: TROY signaling inhibition. Q293 LMP1-TROYcd NF-kB luciferase reporter, 4 h. inhibition, % at 10 µM. 0.98% of 360,000 active;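 active means compounds whose plate-normalised and pattern-corrected inhibition of the luciferase reporter signal at the single screening dose is 50% or more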
TWEAK Fn14 block: inhibitors of TWEAK-Fn14 interaction signaling | AID 1159606 | 2% of 360,000 active | TWEAK-stimulated Fn14 reporter cells, luciferase luminescence, 8 h | inhibition, % at 10 µM; in the data active means inhibition above about 50%
Peg3 prom inh: reduces Peg3 promoter-driven luciferase expression in HeLa; AID 588405; 1.7% of 360,000 active; inhibition, % at 20 µM; HeLa PEG-Prom luciferase reporter, luminescence, overnight;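 active means inhibition of at least 50% at 20 µM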
CF NFkB inh: inhibitors of cystic fibrosis induced NF-kB; KKLEB NF-kB-GFP reporter, PAF-induced, GFP fluorescence overnight; inhibition, % at 5 µM; 0.86% of 360,000 active; AID 588850;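 active means at least 50% inhibition at 5 µM, scaled per plate between neutral and stimulator controls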;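 further: PAF is a Pseudomonas aeruginosa culture filtrate used as stimulus; plate controls were PAF-stimulated DMSO wells for no effect and unstimulated DMSO wells for full effect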
Mdm2-MdmX confirm: Mdm2/MdmX (human) interaction inhibition, confirmed. AID 504601. SaOS-2 split-luciferase Mdm2/MdmX complementation, luminescence. shares compounds with HIF-2a block. 99% of 740 active. inhibition, % at 8 µM;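 active means mean inhibition of the luminescence signal across two replicates at or above 26 percent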
HIF-2a conf: HIF-2a inhibition, single concentration confirmation | inhibition, % at 18.8 µM | shares compounds with HIF-2a block | 786-0 RCC cells, HIF-2a luciferase reporter luminescence, overnight | AID 651580 | 56% of 1,800 active;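 active means mean inhibition across four replicates of at least 40 percent at the single tested concentration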
HIF-1a counter: HIF-1a inhibition counter-screen for HIF-2a hits; shares compounds with HIF-2a block; MiaPaCa-2 HIF-1a luciferase reporter, desferoxamine, overnight; 72% of 1,800 active; inhibition, % at 18.8 µM; AID 651589;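 active means mean inhibition of the reporter signal across four replicates at the single tested dose of 50% or more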
Numbers without * were called inactive; / = no result given.

SMILES | HIF-2a block | KKLEB cytotox | TROY NFkB inh | TWEAK Fn14 block | Peg3 prom inh | CF NFkB inh | HIF-2a conf | HIF-1a counter | others
COc1ccc2c(c1)C1(Nc3ccccc3-c3nc4ccccc4n31)C(=O)N2C (stereo not drawn) | 14.2 | 3.0 | -33.7 | 9.5 | -0.1 | -1.7 | / | / | Mdm2-MdmX confirm=94.5*
COc1ccc(/C=N/NC(=O)c2cc(C34CC5CC(CC(C5)C3)C4)[nH]n2)cc1O | 55.0* | 0.3 | -12.0 | -75.3 | 16.8 | 4.8 | -0.4 | 31.9
COc1ccc2c(c1)/C(=C\c1cccc(/C=C3/C(=O)Nc4ccc(OC)cc43)n1)C(=O)N2 | 89.6* | -7.2 | 30.7 | 100.4* | 106.8* | 83.3* | 98.5* | 106.5*
COc1ccc(C=C2C=C(C(C)(C)C)C(=O)C(C(C)(C)C)=C2)cc1OC | 82.0* | -12.4 | 17.2 | -5.2 | 105.0* | 43.3 | 65.3* | 103.2*
COc1cccc(-c2csc3ncnc(Sc4nnnn4C)c23)c1 | 47.4* | -12.5 | 38.2 | 75.4* | 88.5* | 46.6 | 42.6* | 98.4*
CC(C)(C)C1C/C(=C/c2ccccn2)C(=O)/C(=C/c2ccccn2)C1 (stereo not drawn) | 95.8* | -52.9* | 0.6 | -30.0 | 102.3* | 88.7* | / | / | Mdm2-MdmX confirm=103.0*
COc1ccc(/C=C2\SC(=O)N(CCCC(=O)Nc3ccc(C(=O)O)cc3)C2=O)cc1OC | 13.2 | 1.2 | -21.4 | 0.9 | 10.5 | -18.2 | / | /
COc1cc(NC(=O)c2ccc(NC3=NC4CS(=O)(=O)CC4S3)cc2)cc(OC)c1 (stereo not drawn) | 6.8 | 3.6 | 8.8 | -7.4 | 8.6 | -9.4 | / | /
CCc1nnc(NC(=O)CSc2nncc(=O)n2N)s1 | -1.5 | -4.2 | -38.7 | 18.7 | 5.2 | 7.6 | / | /
Cc1cccc(/N=C/C2=C(O)CC(C)(C)CC2=O)n1 | 11.4 | -1.2 | -14.8 | -2.6 | 7.0 | -10.7 | / | /
COC(=O)C1=C(C)N(Cc2ccccc2)C(=NCc2cccc(C(F)(F)F)c2)N[C@H]1c1cccc(C(F)(F)F)c1 | 1.4 | -29.2 | 14.7 | 6.2 | 99.3* | 16.1 | / | / | Mdm2-MdmX confirm=102.2*
C=CC(COCc1ccccc1)N([C@@H](Cc1ccccc1)C(=O)OC)S(=O)(=O)c1ccccc1Br (stereo partly drawn) | 16.4 | -15.7 | 2.5 | 8.0 | 13.6 | 19.5 | / | /
CSc1nnc(NC(=O)c2nc(S(=O)(=O)Cc3ccccc3F)ncc2Cl)s1 | 68.5* | -78.9* | 7.3 | 97.2* | 105.9* | 95.2* | 24.2 | 105.9* | Mdm2-MdmX confirm=102.2*
CCc1cccc(OCCOCCN2CCCC2)c1 | 9.3 | 3.5 | 15.0 | -2.0 | 3.1 | -0.4 | / | /
CCOc1cc(CNc2ccc3c(c2)OCCO3)cc(Br)c1OC | 45.0* | -35.7 | 85.3* | 94.2* | 45.8 | 40.7 | 67.5* | 98.0*
O=C1OCCN1N1CCOC1=O | -1.9 | -7.1 | 0.6 | 16.8 | -10.2 | 17.2 | / | /
C#CC(=O)N(c1cc(OC)ccc1OC)C(C(=O)NC1CCCC1)c1cccs1 (stereo not drawn) | 91.7* | -97.2* | 12.7 | 46.6 | 106.7* | 97.2* | 99.1* | 105.1* | Mdm2-MdmX confirm=103.5*
O=C(CCl)N(c1ccccc1)C1CCCCC1 | 60.7* | -91.6* | 6.5 | 32.8 | 110.0* | 92.1* | 91.8* | 105.5* | Mdm2-MdmX confirm=103.5*
C=CCn1c(C)cc(C(=O)CSc2ccc(NC(C)=O)cc2)c1C | 50.2* | -7.8 | 19.4 | 43.2 | -93.5 | 7.8 | 66.5* | 43.0
Cc1ccc(-n2nc3c(N4CCC(C(=O)NCc5ccccc5C)CC4)nnc(C)c3c2C)cc1 | 85.4* | -15.0 | 12.3 | -16.3 | 88.6* | 28.2 | 20.7 | 62.1*
CC(=O)Nc1ccc(OCC(=O)c2ccc(C)cc2C)cc1 | 64.4* | 7.0 | -2.8 | -14.9 | -20.8 | -2.8 | 85.0* | 35.5
Cc1cccc(Nc2nc(N)nc(CCl)n2)c1C | -13.7 | -84.9* | -16.0 | -1.3 | 57.7* | 100.1* | / | / | Mdm2-MdmX confirm=103.2*
CSc1nc(-c2ccc(Cl)cc2)nc(N)c1C#N | 11.0 | -10.6 | -19.8 | 0.0 | 18.4 | -10.2 | / | /
C/C(=N\N=C(N)N)c1cc(Cl)ccc1Cl | 10.7 | 9.2 | 7.3 | -6.3 | 7.1 | -2.9 | / | /
O=C(c1ccco1)N(Cc1ccc2c(c1)OCO2)Cc1cc2cc3c(cc2[nH]c1=O)OCO3 | 22.8 | -2.3 | 9.5 | -28.0 | -4.2 | -18.0 | / | /
SMILES | HIF-2a block | KKLEB cytotox | TROY NFkB inh | TWEAK Fn14 block | Peg3 prom inh | CF NFkB inh | HIF-2a conf | HIF-1a counter | others
O=C(COC(=O)c1cc(=O)[nH]c2ccccc12)NC1CCCCCCC1 | 14.6 | 2.1 | 15.5 | 5.8 | 19.3 | 0.7 | / | /
O=C1CS(=O)(=O)N(Cc2ccccc2F)c2ccc(Br)cc21 | 18.9 | 1.7 | 5.2 | 3.2 | -7.5 | -0.3 | / | /
O=CC1=C(c2ccccc2)Oc2ccccc2O1 | 45.6* | -4.6 | 38.0 | 58.3* | 97.9* | 36.7 | 12.1 | 106.9*
N#C/C(=C/c1ccc(O)c(O)c1)C(=O)NCc1ccc(Cl)cc1 | 4.7 | 6.7 | -0.3 | -7.3 | 23.7 | -15.5 | / | /
Cc1ccc(-n2[nH]c(C)c(C=NCc3ccncc3)c2=O)cc1 | -113.7 | -6.5 | -36.4 | -2.3 | -97.4 | 0.9 | / | /
CCOC(=O)Cc1csc(NC(=S)NC(=O)c2ccc(C)cc2)n1 | 95.9* | -33.2 | 26.3 | 68.2* | 47.5 | 13.1 | 99.1* | 97.1*
O=C(O)c1cccc(CSc2nnc(COc3ccccc3)o2)c1 | 72.8* | -0.2 | -23.5 | 14.1 | -5.4 | 5.7 | 72.8* | 33.5
COC(=O)COc1ccc(S(=O)(=O)N2CCCCCC2)cc1 | 27.8 | 12.5 | -18.2 | 5.3 | 7.3 | 4.3 | / | /
COc1ccc(NC(=O)COc2ccccc2Cl)cc1S(=O)(=O)N1CCCCC1 | -7.6 | -8.4 | 17.3 | -9.6 | 12.8 | -1.2 | / | /
Nc1ccccc1SC(CC(=O)c1ccccc1)c1ccc([N+](=O)[O-])cc1 (stereo not drawn) | -155.5 | 13.7 | -24.8 | 10.6 | 24.7 | -1.6 | / | /
CCN(CC)c1ccc(/C=N/NC(=O)c2ccc3nc[nH]c3c2)c(O)c1 | -34.7 | 8.4 | -5.3 | -37.4 | 20.9 | 11.9 | / | / | Mdm2-MdmX confirm=82.2*
COc1cccc(-c2sc3ccc(OC)cc3c2-c2ccc(O)cc2)c1 | 21.8 | 0.9 | -3.9 | 15.7 | 16.9 | -12.2 | / | /
COc1ccc(CNCc2cc(Cl)ccc2O)cc1 | -12.5 | -2.8 | -27.7 | -21.7 | -53.9 | -10.9 | / | /
C/C(=N/Nc1ccc(C)cc1)C1(C)N(O)C(C)(C)C(c2ccco2)=[N+]1[O-] (stereo not drawn) | 22.2 | 4.8 | 4.9 | -12.8 | 13.4 | 0.3 | / | /
